Each structure is given as a SMILES string. Inconclusive results are not listed. Calls of active or inactive are those of the source. Unless noted, calls follow the shape of the dose curve; as a rule, active = well fitted curve in the direction sought with a large enough effect; inconclusive = small, poorly fitted or top-dose-only effect, or another doubt; inactive = no such curve, though single readings can be large; an effect the other way counts as inactive or inconclusive.
Potency is read from the fitted curve at half-maximal effect.

Rap guanine nucleotide exchange factor 3 (Homo sapiens), sequence (O95398 whole entry, looked up): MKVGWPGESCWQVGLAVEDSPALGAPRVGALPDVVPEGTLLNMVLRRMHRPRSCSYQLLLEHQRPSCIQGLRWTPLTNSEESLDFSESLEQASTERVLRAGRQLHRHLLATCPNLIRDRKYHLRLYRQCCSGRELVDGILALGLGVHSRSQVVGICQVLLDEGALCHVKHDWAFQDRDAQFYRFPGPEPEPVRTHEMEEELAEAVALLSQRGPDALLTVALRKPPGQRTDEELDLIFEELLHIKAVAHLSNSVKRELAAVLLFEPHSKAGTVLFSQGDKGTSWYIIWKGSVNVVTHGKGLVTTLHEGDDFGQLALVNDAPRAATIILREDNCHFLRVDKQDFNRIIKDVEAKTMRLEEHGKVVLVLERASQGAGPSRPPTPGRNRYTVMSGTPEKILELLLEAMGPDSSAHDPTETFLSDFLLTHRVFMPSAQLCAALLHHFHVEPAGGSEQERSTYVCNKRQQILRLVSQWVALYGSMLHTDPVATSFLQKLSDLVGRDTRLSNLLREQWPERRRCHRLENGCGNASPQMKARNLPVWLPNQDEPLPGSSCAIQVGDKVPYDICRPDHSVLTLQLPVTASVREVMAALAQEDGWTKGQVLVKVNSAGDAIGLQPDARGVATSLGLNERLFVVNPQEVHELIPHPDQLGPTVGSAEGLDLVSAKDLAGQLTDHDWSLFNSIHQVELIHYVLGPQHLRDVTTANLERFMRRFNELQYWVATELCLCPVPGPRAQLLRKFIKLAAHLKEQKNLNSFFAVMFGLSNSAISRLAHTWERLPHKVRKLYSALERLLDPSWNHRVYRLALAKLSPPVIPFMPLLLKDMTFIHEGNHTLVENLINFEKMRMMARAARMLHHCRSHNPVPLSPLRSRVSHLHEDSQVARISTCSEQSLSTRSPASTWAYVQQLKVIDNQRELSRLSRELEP

Test system in the first test: not listed separately
Description: Primary qHTS to identify inhibitors of SARS-CoV-2 cell entry (AID 1645846; calls by dose curve; also: nearly all actives have a fitted effect of over 45% in size). As to conditions: SARS-CoV-2 pseudovirus cell entry assay, luminescence; activity change, negative = inhibition: at 57.1 µM (top of the series) unless noted. In a few lines: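 Using luciferase-reporting pseudoviruses carrying Wuhan-Hu-1 spike, the screen tracks entry into stably ACE2-expressing cells over 48 hr. Activity is expressed relative to spike particles versus particles lacking any fusion protein.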
For orientation: qHTS replaces the single test concentration by a dilution series.
For the compound `Nc1nc2c(c(=O)[nH]1)N1CN(c3ccc(C(=O)N[C@@H](CCC(=O)O)C(=O)O)cc3)CC1CN2` (stereo partly specified), the activity change, negative = inhibition was -83.8%.
For the compound `CNCc1ccc(C)c(NC(=O)c2ccc(Nc3nc(-c4ccccc4)c4ccccc4n3)cc2)c1`, the Potency was 14.1 µM (active).
In the case of `CNC(=O)c1c(-c2ccc(F)cc2)oc2cc(N(CCO)S(C)(=O)=O)c(C3CC3)cc12`, the activity change, negative = inhibition is -3.84%.
As to `COC1CC(C(=O)c2ccc3c(N)ncc(-c4ccc(-c5cnn(C)c5)cc4)c3n2)C1` (stereo unspecified), the Potency is 8.91 µM (active).
In the case of `CC1(C)CC(O)CC(C)(C)N1O`, the activity change, negative = inhibition is -11.7%.
On to `COc1ccc(N2C(=O)N(c3c(C)cccc3Cl)Cc3cnc(Nc4ccc(C5CCN(C)CC5)cc4OC)nc32)nc1`, for which the Potency was 35.5 µM (active).
In the case of `Cc1ccc(S(=O)(=O)Nc2cc(-c3ccc(C#N)s3)ccc2C)cc1`, the activity change, negative = inhibition was -92%.
For the compound `COc1ccc(/C=C\c2cc(OC)c(OC)c(OC)c2)cc1O`, the activity change, negative = inhibition was -68.5%.
On to `Cc1ccc(S(=O)(=O)Nc2cc(C(F)(F)F)ccc2C(=O)Nc2nc(-c3ccccc3)cs2)cc1`, for which the Potency was 8.91 µM (active).
The same measure, in the same setting: under `COc1nc(OCc2cccc(-c3ccccc3)c2C)ccc1CNCCNC(C)=O` stands 11.2 µM (active).
On to `CCc1ccc(N(CC(C)C)S(=O)(=O)c2ccc(OCC3CCOCC3)c(CO)c2)cc1`, for which the activity change, negative = inhibition is -88.5%.
On to `COc1cc([C@@H]2c3cc4c(cc3[C@@H](O[C@@H]3O[C@@H]5CO[C@@H](c6cccs6)O[C@H]5[C@H](O)[C@H]3O)[C@H]3COC(=O)[C@H]23)OCO4)cc(OC)c1O`, for which the activity change, negative = inhibition is -96.2%.
For the compound `C[C@]12CC[C@H](O)C[C@H]1CCC1C2CC[C@]2(C)[C@@H](c3ccc(=O)oc3)C[C@H]3O[C@]132` (stereo partly specified), the Potency is 7.08 µM (active).

Test system in the next test: not listed separately
Description: VSVG counterscreen qHTS to identify inhibitors of SARS-CoV-2 cell entry (AID 1645847; calls by dose curve; also: nearly all actives have a fitted effect of over 65% in size; as to activity change, negative = inhibition: % is scaled to controls: 0 for no effect and ±100 for the full control effect). As to conditions: VSV-G pseudotyped particle entry, luciferase; series mostly up to 57.2 µM. In a few lines:
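Entry of VSV-G pseudotyped particles into human ACE2-expressing HEK293 cells was measured by luciferase luminescence 48 h after infection, with compound added 1 h beforehand.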
As to `Nc1nc2c(c(=O)[nH]1)N1CN(c3ccc(C(=O)N[C@@H](CCC(=O)O)C(=O)O)cc3)CC1CN2` (stereo partly specified), the Potency was 3.41 µM (active).
For `COC1CC(C(=O)c2ccc3c(N)ncc(-c4ccc(-c5cnn(C)c5)cc4)c3n2)C1` (stereo unspecified), the Potency entry was “inactive”.
For the compound `CCc1ccc(N(CC(C)C)S(=O)(=O)c2ccc(OCC3CCOCC3)c(CO)c2)cc1`, the Potency is 24.1 µM (active).

Test system in a further test: not listed separately
Description: Primary qHTS for inhibitors of nuclear receptor binding SET domain protein 2 (NSD2) in an isogenic RCH-ACV NSD2 p.E1099K mutant (9B) (AID 1645876). Also: nearly all actives have a fitted effect of over 70% in size. The conditions noted are these: RCH-ACV NSD2 E1099K (9B) viability, CellTiter-Glo, 72 h; series mostly up to 44.9 µM.
`COC(=O)[C@]12CCC(C)(C)C[C@@H]1[C@@H]1C(=O)C=C3[C@]4(C)C=C(C#N)C(=O)C(C)(C)[C@@H]4CC[C@@]3(C)[C@]1(C)CC2`: the Potency is 0.461 µM (active).
Same read-out and setting: in the case of `CC1(C)CC(O)CC(C)(C)N1O` it was “inactive”; in that of `COC[C@@H]1OC(=O)c2coc3c2[C@]1(C)C1=C(C3=O)[C@H]2CC[C@H](O)[C@@]2(C)C[C@@H]1OC(C)=O`, 0.82 µM (active).
On to `c1cc2c(cc1C1OC[C@@H]3C(c4ccc5c(c4)OCO5)OC[C@H]13)OCO2` (stereo partly specified), for which the Potency entry is “inactive”.

Test system in a further test: not listed separately
Description: Primary qHTS for inhibitors of nuclear receptor binding SET domain protein 2 (NSD2) in an RCH-ACV wild type WT cells (2C) (AID 1645877). Also: nearly all actives have a fitted effect of over 70% in size. The conditions noted are these: RCH-ACV (leukaemia line) NSD2 WT (2C) viability, CellTiter-Glo, 72 h; series mostly up to 44.9 µM.
In the case of `COC(=O)[C@]12CCC(C)(C)C[C@@H]1[C@@H]1C(=O)C=C3[C@]4(C)C=C(C#N)C(=O)C(C)(C)[C@@H]4CC[C@@]3(C)[C@]1(C)CC2`, the Potency was 0.326 µM (active).
Still for that read-out and setting: in the case of `CC1(C)CC(O)CC(C)(C)N1O` it was “inactive”; in that of `COC[C@@H]1OC(=O)c2coc3c2[C@]1(C)C1=C(C3=O)[C@H]2CC[C@H](O)[C@@]2(C)C[C@@H]1OC(C)=O`, 0.651 µM (active).
Same read-out and setting: in the case of `c1cc2c(cc1C1OC[C@@H]3C(c4ccc5c(c4)OCO5)OC[C@H]13)OCO2` (stereo partly specified) it was “inactive”.

The next test has as its target Rap guanine nucleotide exchange factor 3 (Homo sapiens) (UniProt O95398). Description: Confirmatory qHTS for antagonist of cAMP-regulated guanine nucleotide exchange factor 3 (EPAC1) (AID 1645880). Also: nearly all actives have a fitted effect of over 55% in size. The conditions noted are these: EPAC1 Rap1B-BODIPY-GDP exchange, fluorescence; series mostly up to 115 µM. The method, boiled down: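 Nucleotide exchange uses 100 nM EPAC1, 250 nM RAP1B-BODIPY-GDP and 50 uM GDP, with compounds in a concentration-titration series. After 5 min at room temperature, fluorescence (480 nm ex/540 nm em) is read every 5 min for 30 min. Data are normalized to control ATA and DMSO.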
On to `CCOC(=O)[C@]12Cc3ccsc3[C@H]1N(Cc1ccccc1)C(=O)c1ccccc12`, for which the Potency result is “inactive”.
With `CCOC(=O)[C@]12Cc3ccccc3[C@H]1N(C1CCCCC1)C(=O)c1cc(OC)ccc12`, the Potency result was “inactive”.
Same read-out and setting: under `Nc1c(C(=O)Nc2ccc(Br)cc2F)sc2nc3c(cc12)N1CCC3CC1` stands “inactive”.
Regarding `Cc1c2cnn(CC(=O)N3CCC4(CC3)OCCO4)c(=O)c2c(C)n1Cc1ccc(F)cc1`, the Potency result is “inactive”.
Consider `COc1cccc(-n2c(/C=C/c3ccc(O)c(O)c3)nc3ccccc3c2=O)c1`, for which the Potency is 31.6 µM (active).
Consider `O=C1NCN(c2ccccc2)C12CCN(C(c1cc3ccccc3o1)c1nnnn1C1CCCC1)CC2` (stereo unspecified), for which the Potency entry was “inactive”.
For the compound `CN(C)CC(C(=O)Cc1ccccc1)c1ccccc1` (stereo unspecified), the Potency result is “inactive”.
Consider `CCOC(=O)[C@]12Cc3cc(Cl)ccc3[C@H]1N(C1CCCCC1)C(=O)c1ccccc12`, for which the Potency entry was “inactive”.
Same read-out and setting: under `CCN1C(=O)C(=C/C=C/c2ccco2)C(=O)N(CC)C1=S` stands “inactive”; under `Cc1ccc(N2C(=O)NC(=O)/C(=C\C=C\c3ccco3)C2=O)cc1`, 42.6 µM (active); under `CCCSc1nc2ccccc2c(=O)n1-c1ccccc1OC`, “inactive”.
Same read-out and setting: in the case of `CCCCn1c(NS(=O)(=O)c2ccc(C)cc2)c(C(=O)OCC)c2nc3ccccc3nc21` it was 75.7 µM (active); in that of `O=C1NC(=O)N(c2cccc(Cl)c2)C(=O)/C1=C\c1ccc(Sc2nc3ccccc3[nH]2)o1`, 28.2 µM (active).
Same read-out and setting: in the case of `O=C1NC(=O)N(Cc2ccccc2)C(=O)/C1=C/C=C/c1ccco1` it was 44.7 µM (active); in that of `N#CC(C#N)=NNc1ccc(S(N)(=O)=O)cc1`, 44.7 µM (active).
`CCOC(=O)[C@]12Cc3cc(OC)ccc3[C@H]1N(Cc1ccccc1)C(=O)c1cc(F)c(F)cc12`: the Potency result is “inactive”.
As to `CCOC(=O)[C@]12Cc3ccc(C)cc3[C@H]1N(C1CCCCC1)C(=O)c1cc(OC)ccc12`, the Potency result is “inactive”.
As to `Cc1ccc(N2C(=O)NC(=O)/C(=C\c3cc(C)n(-c4sc5c(c4C#N)CCCC5)c3C)C2=O)cc1`, the Potency was 16.9 µM (active).
On the same count and under the same terms, in the case of `CCOC(=O)[C@]12Cc3cc(C)ccc3[C@H]1N(C1CCCCC1)C(=O)c1ccccc12` it was “inactive”; in that of `CCCNC(=O)N1[C@H]2CC[C@@H]1C(C(=O)OC)=C(c1ccc(F)cc1OCc1ccccc1)C2`, “inactive”; in that of `CCOC(=O)[C@]12Cc3cc(N(C)C)ccc3[C@H]1N(Cc1ccccc1)C(=O)c1ccccc12`, “inactive”.
On the same count and under the same terms, under `COc1ccc(C(SCC(NC(=O)OCc2ccccc2)C(=O)O)c2ccc(OC)cc2)cc1` (stereo unspecified) stands “inactive”.

Source of the values: PubChem BioAssay (NCATS).
